Out of some 97,000 compounds screened, about 130 (0.13%) were called active. The list comes from a sample in which actives are over-represented; it also holds similar structures and randomly drawn compounds. Values without a mark were called inactive. Cut-off read from the data, not from the text of the source: active = inhibition above about 34% (passing the limit was not always enough); inactive = the rest.
What follows are compounds tested against Serine/threonine-protein kinase PLK1 (Homo sapiens) (UniProt P53350) (assay: Plk1 polo box domain binding inhibitors, primary screen, biochemical, fluorescence polarization (AID 693)). Details: Plk1 PBD phosphopeptide binding, hits give high values,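 tested at about 20 µM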.
Sequence of Serine/threonine-protein kinase PLK1 (Homo sapiens) (P53350 whole entry, looked up, the tested form may be a part): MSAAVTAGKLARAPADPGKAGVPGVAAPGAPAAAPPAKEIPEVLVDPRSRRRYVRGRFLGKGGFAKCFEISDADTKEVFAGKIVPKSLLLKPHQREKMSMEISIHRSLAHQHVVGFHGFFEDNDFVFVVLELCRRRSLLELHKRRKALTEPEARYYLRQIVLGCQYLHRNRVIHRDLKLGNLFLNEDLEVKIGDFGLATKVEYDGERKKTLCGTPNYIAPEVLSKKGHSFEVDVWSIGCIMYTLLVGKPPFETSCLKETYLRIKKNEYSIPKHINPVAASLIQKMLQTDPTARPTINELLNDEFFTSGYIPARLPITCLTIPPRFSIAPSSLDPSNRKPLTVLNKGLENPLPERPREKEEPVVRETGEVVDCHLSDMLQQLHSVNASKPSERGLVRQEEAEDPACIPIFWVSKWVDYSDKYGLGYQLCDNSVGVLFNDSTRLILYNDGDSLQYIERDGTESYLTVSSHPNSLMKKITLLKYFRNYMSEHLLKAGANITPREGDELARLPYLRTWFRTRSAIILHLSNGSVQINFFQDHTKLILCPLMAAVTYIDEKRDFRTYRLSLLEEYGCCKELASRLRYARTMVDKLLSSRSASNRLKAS

Row | Structure (SMILES) | inhibition
1 | Cc1nc2c(-c3ccc(F)cc3)c(C)nn2c(C)c1CCC(=O)NCc1ccco1 | 2.38%
2 | O=[N+]([O-])c1ccc(NCCCN2CCOCC2)c(Cl)c1 | -38.6%
3 | O=C(NCCOc1ccccc1)c1ccccc1 | -20.9%
4 | COc1ccc(S(=O)(=O)NCc2ccc(C(=O)N(C)Cc3ccco3)cc2)cc1 | -4.97%
5 | Cn1c(Cn2nnc3ccccc32)nnc1SCC(=O)c1ccccc1F | -16.2%
6 | Cc1ccc(NC(=O)N2CCC(O)(c3cccnc3)CC2)cc1 | 2.21%
7 | Cn1c(=O)n(C)c2cc(/C=N/NC(=O)c3cccc(Br)c3)ccc21 | -16.4%
8 | CCC(C)n1c(-c2cc(OC)c(OC)c(OC)c2)nc2nc3ccccc3nc21 (configuration not stated) | 14.5%
9 | Cc1cc2nnc(SCC(=O)N3CCN(c4ccccc4)CC3)n2c(N)n1 | -15.4%
10 | COc1ccc(S(=O)(=O)Nc2ccc3oc(C)c(C(C)=O)c3c2)cc1 | -17.3%
11 | Cc1nc2cc(NC(=O)NCc3ccccc3)ccc2o1 | -8.52%
12 | O=C(Cc1ccc(S(=O)(=O)N2CCCC2)s1)NC1CCCCCC1 | -9.65%
13 | O=c1c2ccccc2nc2n1C(CSc1ccc(Cl)cc1)CN2 (configuration not stated) | 23.7%
14 | Cn1cnc([N+](=O)[O-])c1Sc1ccccc1 | -10.6%
15 | CC1CCCN(C(C(=O)Nc2ccc(C(C)C)cc2)c2ccc3c(c2)OCO3)C1 (configuration not stated) | -23.5%
16 | Brc1ccc(/C=N/N2CCN(C3c4ccccc4-c4ccccc43)CC2)s1 | -17.6%
17 | CCCn1nnnc1NC(=O)COc1ccc(Cl)cc1C | 12.8%
18 | COc1ccc(-c2oc(/N=C/N3CCCC3)c(C#N)c2-c2ccc(OC)cc2)cc1 | -15.2%
19 | CCOC(=O)C(=O)Nc1nc(-c2ccccc2)c(CC)s1 | 12.1%
20 | O=C1/C(=C\Nc2ccccc2)CCN1c1ncccn1 | 13.5%
21 | C=C(Cl)COC(=O)C1C2C=CC(C2)C1C(=O)O (configuration not stated) | 3.3%

Row | Structure (SMILES) | inhibition
22 | COc1ccc(OC)c(-n2nnnc2SCC(=O)Nc2cc(C)ccc2OC)c1 | -6.45%
23 | COc1ccc(-c2nn(-c3ccccc3)cc2C(=O)Nc2nccs2)cc1OC | 3.37%
24 | Cc1c(NC(=O)CCCOc2ccccc2)cccc1[N+](=O)[O-] | 6.93%
25 | N#Cc1nc(-c2ccc(OCc3ccccc3)cc2)oc1NCCCN1CCOCC1 | -11.4%
26 | O=C1c2ccccc2C(=O)c2c1cccc2N1CCN(Cc2ccccc2)CC1 | -20.8%
27 | O=C(O)C1CC=CCC1C(=O)Nc1ccccc1C(=O)N1CCN(c2ccccc2)CC1 (configuration not stated) | 2.13%
28 | CCC(C)c1ccc(O)c(/C=N/O)c1 (configuration not stated) | 8.06%
29 | O=C(c1ccc(Cl)cc1)c1cnc(Nc2ccccc2)s1 | -14.3%
30 | CC(=O)Nc1ccccc1OC(=O)N1CCOCC1 | 7.14%
31 | CC1(C)CC(=O)C=C(NCCN2CCNCC2)C1 | -22%
32 | CCOC(=O)CNC(=O)CSc1nc2cccnc2n1CC | 7.16%
33 | CC1CCC(N2CC(=O)N(Cc3ccc4c(c3)OCO4)C(c3ccc(F)cc3)C2=O)CC1 (configuration not stated) | -19%
34 | C=CCn1c(N)cc(=O)nc1SCC(=O)Nc1cccc2ccccc12 | 15.4%
35 | O=C(CSCc1ccc(Cl)cc1)N1CCN(Cc2ccc3c(c2)OCO3)CC1 | -16.3%
36 | N#CC1=C(N)N(c2ccc(F)cc2)C(=O)C1 | 5.37%
37 | CCOC(=O)c1c(-c2ccccc2)csc1NC(=S)NC(=O)c1ccccc1 | 12%
38 | CCOC(=O)c1cc(C#N)c(N2CCCCC2)nc1-c1ccccc1 | 20%
39 | Cc1nnc(NC(=O)Cn2c(=O)sc3ccccc32)s1 | 12.9%
40 | Cc1ccc2[nH]c(=O)c(CN(CCCN(C)C)C(=O)Nc3cccc(Cl)c3)cc2c1 | 3.64%
41 | O=C(c1ccco1)N1CCN(C(=O)C2CCCN(S(=O)(=O)c3cccc4nsnc34)C2)CC1 (configuration not stated) | -29.8%
42 | CN1CC(c2ccccc2)C2(COc3ccccc3C2=O)C12C(=O)Nc1ccccc12 (configuration not stated) | 5%

Row | Structure (SMILES) | inhibition
43 | O=C(CCCn1c(SCC(=O)c2ccccc2)nc2ccccc2c1=O)NCC1CCCO1 (configuration not stated) | 8.37%
44 | CCOc1cc(/C=C2/N=C(c3ccc(C(C)(C)C)cc3)OC2=O)cc(Cl)c1OS(C)(=O)=O | -6.59%
45 | Cc1cc(C)c(S(=O)(=O)c2ccccc2)c(OC(=O)c2c(F)cccc2Cl)n1 | -3.99%
46 | O=C(N/N=C/c1ccsc1)c1cc(O)cc(O)c1 | -12.8%
47 | Cc1nn(Cc2ccccc2)c2c1C(c1ccccc1)C(C#N)=C(N)O2 (configuration not stated) | 17%
48 | O=C(COC(=O)c1ccccc1SCC(=O)NC1CCCCC1)NC1CCCCC1 | 45.4%
49 | CCC1(C)Cc2c(sc3nnn(CC(=O)Nc4ccc(Cl)cc4)c(=O)c23)CO1 (configuration not stated) | -26.3%
50 | COc1ccc(N2CCN(C(=O)CNC(=O)c3ccc(C(C)(C)C)cc3)CC2)cc1 | -1.88%
51 | CN(C)C(CNC(=O)CCCOc1ccccc1)c1ccco1 (configuration not stated) | -20%
52 | Cc1[nH]c(=O)c(C(=O)/C=C/c2ccccc2)c2c1CCCC2 | -8.98%
53 | CCCC(C)C(=O)Nc1ccc(NC(C)=O)cc1 (configuration not stated) | -14.8%
54 | O=C(NCCc1ccccc1)/C(=C\c1ccc([N+](=O)[O-])cc1)NC(=O)c1ccccc1 | 55.4% (active)
55 | CN(CC(=O)Nc1cccc2c1CCCC2)S(=O)(=O)c1ccc(Cl)cc1 | -30%
56 | CC1(C)CC(=O)C=C(NCc2ccncc2)C1 | 41.4% (active)
57 | COc1ccccc1OCc1nc2ccccc2s1 | 7.18%
58 | CCC(=O)NC(Nc1nc2ccc(C)cc2s1)(C(=O)OC)C(F)(F)F (configuration not stated) | -11.3%
59 | CCS(=O)(=O)Nc1ccc(C2=NN(S(=O)(=O)c3ccc(F)cc3)C(c3ccco3)C2)cc1 (configuration not stated) | 11%
60 | CCc1ccc2nc3sc(C(=O)Nc4nnc(CC)s4)c(N)c3cc2c1 | -67.7%
61 | O=c1c2c(nc3nc[nH]n13)CCC2 | 7.34%
62 | C/C(=N\NC(=O)Cc1ccc(Cl)cc1)c1ccccn1 | 4.4%

Reference: PubChem BioAssay AID693 (University of Pittsburgh Molecular Library Screening Center, 2007)
